# LASV entry inh: qHTS for Inhibitors of binding or entry into cells for Lassa Virus. Lassa virus pseudotyped entry inhibition, cell-based qHTS. Potency, µM (highest dose often 49.2 µM), for the others: top-dose activity change, negative = inhibition, most hits filed as inhibitors. 18,000 tested, 4.1% active. AID 720533, 2013
# Marburg entry: qHTS for Inhibitors of binding or entry into cells for Marburg Virus | Marburg virus pseudotype entry/binding inhibition, cell-based | Potency, µM (highest dose often 49.2 µM), for the others: at the top dose activity change, negative = inhibition, usual class: inhibitors | 18,000 tested, 6.5% active | AID 720532, 2013
# Starred values were filed as active, the others as inactive; ? = inconclusive; . = no result given; ! = a repeat was not active; [ ] = dose if it differs, or a comment. A selection: hits, their analogues and other compounds. The true share with any hit is near 8%. Calls come from the whole dose curve; tested in HEK293 cells. % is set by controls: 0 for no effect and ±100 for the full control effect; potency is the fitted concentration of half-maximal effect.
SMILES,LASV entry inh,Marburg entry
CN1[C@@H]2CC[C@H]1CC(OC(=O)C(O)c1ccccc1)C2 (some centres not stated),-3.7%,11.5%
C=CCNC(=O)N1C2=NC(C(=O)OC)=C(C(=O)OC)[C@@H]3N(C)c4ccccc4[C@]23C[C@H]1CO,3.9%[8.59 µM],-30.6%[8.59 µM]
CCCCCC1=CC2=C(C(=O)OC)C(c3ccccc3)NC(=O)N2CC1 (configuration not stated),-7.3%[8.59 µM],1.3%[8.59 µM]
COC(=O)CC=C[C@@H](C)[C@@H](C=NOC[C@@H](O)[C@H]1O[C@@H]2OC(C)(C)O[C@H]2[C@@H]1O)OC,47.1%[8.59 µM],21.9%[8.59 µM]
O=C1N(Cc2ccc(F)cc2)c2ccccc2[C@@]12O[C@H](COc1ccccc1)CC1CCCC12 (some centres not stated),41.1%[8.59 µM],106.2%[8.59 µM]
CC(=O)Oc1cc2c(c(C)c1OC(C)=O)CC=C1[C@]3(C)CC[C@]4(C)CC[C@@](C)(C(=O)O)CC4[C@]3(C)CC[C@]12C (some centres not stated),20µM*,11.2µM*
CNCC[C@H](Oc1cccc2ccccc12)c1cccs1,22.4µM*,7.94µM*
Nc1ncn([C@@H]2O[C@H](CO)[C@@H](O)[C@H]2O)c(=O)n1,6.31µM*,?
COC(=O)[C@@]1(C=C2c3ccc(F)cc3[C@@H](OC)[C@@H]2C)[C@@H]2C=CC[C@@H]21,8.0%[8.59 µM],?
CC(C)c1c(C(=O)NCC(C)(C)N2CCOCC2)cnn1-c1nccc(-c2cccs2)n1,-3.5%,-15.6%
CCOC(=O)[C@@]1([C@@H](NC(=O)OC)c2cccc(C)c2)CCCC1=O,9.4%[8.59 µM],26.0%[8.59 µM]
C[C@@H](NS(=O)(=O)c1cccc(Cl)c1F)[C@H](O)c1ccccc1,-9.0%,20.8%
C[C@@H]1CC[C@H]2C(=O)N(Cc3ccc(Cl)cc3)C[C@@H](O)CN2[C@@H]1c1ccc(Br)cc1,-1.6%[8.59 µM],-14.8%[8.59 µM]
COCCNc1nc(-c2ccc(N(C)C)cc2)nc2ccccc12,4.0%,?
CC[n+]1c(/C=C/N(C)c2ccccc2)n(-c2ccccc2)c2ccc(-c3nc4ccccc4s3)cc21,3.16µM*,2µM*
O=C1Nc2ccccc2C1=C1CCc2cc(O)ccc21,.,-21.1%
CN(C)[C@H]1CCN([C@H]2C[S+](=O)([O-])N[C@H]2COCc2ccccc2)C1,0.7%,22.1%
O=C1CCc2ccc(OCCCCN3CCN(c4cccc(Cl)c4Cl)CC3)cc2N1,?,1.8%
C[C@@H](ON=C1[C@H]2CCn3c(=O)n(-c4ccccc4)c(=O)n3[C@@H]2[C@H](O)[C@@H]2O[C@H]12)c1cn([C@H](CO)Cc2ccccc2)nn1,.,-23.2%[8.59 µM]
CC(=O)Oc1ccc2c(c1OC(C)=O)OCC1(O)Cc3c(cc(OC(C)=O)c(OC(C)=O)c3OC(C)=O)C21 (configuration not stated),-18.9%,7.94µM*
CN1CCC(Nc2ncc3ncnc(Nc4ccc(F)c(Cl)c4)c3n2)CC1,-10.1%,10µM*
Cc1ccc2c(-c3ccnc(Nc4ccccc4)n3)c(-c3ccc(F)cc3)nn2n1,?,3.53µM*
CCC(C)C(=O)OC1C[C@@]2(C)C(c3ccoc3)OC(=O)CC23OC2(C)OC34C(OC(=O)C(C)C)[C@]3(O)C(OC(=O)C5(C)OC5C)[C@]5(C)CC3(O)[C@](C)(C5CC(=O)OC)C14O2 (some centres not stated),3.3%,14.1µM*
CN(CCc1ccc(Cl)c(Cl)c1)CCN1CCCCCC1,?,10µM*
CN1C2CC(OC(=O)C(CO)c3ccccc3)CC1C(O)C2 (configuration not stated),9.0%,8.4%
SMILES,LASV entry inh,Marburg entry
COC(=O)N[C@@H](c1ccc2ccccc2c1)C(C(C)=O)C(=O)OC (some centres not stated),16.1%[8.59 µM],-16.1%[8.59 µM]
Oc1cc2c(cc1O)[C@H]1c3ccc(O)c(O)c3OC[C@@]1(O)C2,-14.2%,?
COc1cc2c(cc1OC)-c1c(O)c(OC)cc3c1[C@H](C2)N(C)CC3,-7.9%,0.4%
Fc1ccc(C(OCCN2CCN(CCCc3ccccc3)CC2)c2ccc(F)cc2)cc1,14.1µM*!,7.94µM*
COc1cc(OC)c2nc(-c3cc4c(c(OC)c3)OCCN(C(=O)CC3NC(=O)c5ccccc53)C4)cc(C)c2c1 (configuration not stated),-34.8%,-4.2%
CCN(CC)C(=S)SSC(=S)N(CC)CC,39.8µM*!,20µM*

# Screens (PubChem)
